This passage reports AC50 and outcome results from PubChem BioAssay (EPA / NIEHS).

Usually AC50 stands for the concentration giving half of the maximal activity seen.

Test [1] can be described thus: BSK_LPS_SRB: Viability Assessment in the BioMAP Diversity Plus: LPS Assay (AID 2283079).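 Note: total protein by sulforhodamine B absorbance as a cytotoxicity measure; measured one day after compound addition; fitted in both directions against DMSO so loss or gain of signal counts.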 The settings on record: primary human HUVEC with PBMC. A digest of the protocol:
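Co-culture of human umbilical vein endothelial cells and PBMC, read 24 h after dosing. Total protein by 0.1% SRB staining after 10% TCA fixation, absorbance at 560 nm; bidirectional fit against DMSO.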

Read-out in test [2]: Interleukin-1 alpha (IL1a), IL1A (gene 3552)
Nature of the test: BSK_LPS_IL1a: BioMAP Diversity Plus: LPS Assay for Interleukin-1 alpha (IL1a) Biomarker Activity (AID 2283080). The note with it: primary human HUVEC with PBMC; actives raise or lower the signal. In outline: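 Human umbilical vein endothelial cells co-cultured with PBMC and stimulated with LPS; IL-1a measured by ELISA 24 h after dosing. Bidirectional fitting against DMSO; cytotoxicity checked by SRB staining in parallel cultures.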

Read-out in test [3]: Monocyte Chemoattractant Protein-1 (MCP1), CCL2 (gene 6347)
Nature of the test: BSK_LPS_MCP1: BioMAP Diversity Plus: LPS Assay for Monocyte Chemoattractant Protein-1 (MCP1) Biomarker Activity (AID 2283081).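 For AC50: secreted MCP-1 protein quantified by ELISA in culture supernatant.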 The settings on record: primary human HUVEC with PBMC; actives raise or lower the signal. In outline:
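Human umbilical vein endothelial cells co-cultured with PBMC, LPS-stimulated; secreted MCP-1 measured by ELISA 24 h after compound addition. Bidirectional curve fitting against DMSO baseline; SRB total-protein staining in parallel cultures for cytotoxicity.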

Test [4] in a line: BSK_LPS_PGE2: BioMAP Diversity Plus: LPS Assay for Prostaglandin E2 (PGE2) Biomarker Activity (AID 2283082).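 For AC50: secreted prostaglandin E2 measured by ELISA in LPS-stimulated co-culture.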 The note with it: primary human HUVEC with PBMC; actives raise or lower the signal. A digest of the protocol:
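HUVEC plus human PBMC co-culture stimulated with LPS; secreted PGE2 quantified by ELISA 24 h after chemical dosing. Activity fitted bidirectionally against DMSO baseline; parallel SRB staining (0.1% SRB after 10% TCA fixation, 560 nm) flags overt cytotoxicity.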

Read-out in test [5]: Macrophage colony-stimulating factor (MCSF), CSF1 (gene 1435)
Nature of the test: BSK_LPS_MCSF: BioMAP Diversity Plus: LPS Assay for Macrophage colony-stimulating factor (MCSF) Biomarker Activity (AID 2283083). The settings on record: primary human HUVEC with PBMC; actives raise or lower the signal. In outline:
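HUVEC–PBMC co-culture, M-CSF measured by ELISA 24 h after chemical dosing. Fitted in both directions relative to DMSO as negative control; overt cytotoxicity assessed by SRB total-protein staining in parallel cultures.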

Read-out in test [6]: Tissue Factor, F3 (gene 2152)
Nature of the test: BSK_LPS_TissueFactor: BioMAP Diversity Plus: LPS Assay for Tissue Factor Biomarker Activity (AID 2283084). The note with it: primary human HUVEC with PBMC; actives raise or lower the signal. In outline: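 Human umbilical vein endothelial cells co-cultured with PBMC were dosed with compound. Cell-surface CD142 was measured by ELISA 24 h later. Activity was fitted bidirectionally against DMSO, with SRB total-protein staining in parallel cultures for cytotoxicity.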

Read-out in test [7]: Tumor necrosis factor (Homo sapiens) (UniProt P01375)
Nature of the test: BSK_LPS_TNFa: BioMAP Diversity Plus: LPS Assay for Tumour Necrosis Factor alpha (TNFa) Biomarker Activity (AID 2283085).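 For AC50: TNFa protein level quantified by ELISA in the co-culture.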 The note with it: primary human HUVEC with PBMC; actives raise or lower the signal. In outline: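 Human umbilical vein endothelial cells co-cultured with PBMC and stimulated with LPS. TNFa was measured by ELISA 24 h after chemical dosing, fitted bidirectionally relative to DMSO.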

Read-out in test [8]: Vascular cell adhesion molecule 1 (VCAM1), VCAM1 (gene 7412)
Nature of the test: BSK_LPS_VCAM1: BioMAP Diversity Plus: LPS Assay for Vascular cell adhesion molecule 1 (VCAM1) Biomarker Activity (AID 2283086). The note with it: primary human HUVEC with PBMC; actives raise or lower the signal. A digest of the protocol: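 Human umbilical vein endothelial cells co-cultured with PBMC and stimulated with LPS; VCAM-1 measured by ELISA 24 h after dosing. Bidirectional curve fitting against DMSO baseline; cytotoxicity tracked in parallel by SRB total-protein staining.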

Read-out in the next test: CD38, CD38 (gene 952)
As to the kind of experiment: BSK_SAg_CD38: BioMAP Diversity Plus: SAg Assay for CD38 Biomarker Activity (AID 2283087). The note with it: primary human HUVEC with PBMC; actives raise or lower the signal. A digest of the protocol:
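Human HUVEC plus PBMC co-culture stimulated with superantigen; CD38 measured by ELISA 24 h after chemical dosing. Fluorescence read-out, bidirectional fit against DMSO; cytotoxicity tracked in parallel by SRB and Alamar Blue.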

Read-out in the next test: CD40, CD40 (gene 958)
Nature of the test: BSK_SAg_CD40: BioMAP Diversity Plus: SAg Assay for CD40 Biomarker Activity (AID 2283088). The note with it: primary human HUVEC with PBMC; actives raise or lower the signal. In outline:
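HUVEC plus PBMC co-culture, superantigen-activated, with CD40 read by ELISA 24 h after dosing. Curves fitted in both directions against DMSO. Overt cytotoxicity checked by parallel SRB total-protein staining.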

Where “and” joins values, the source holds several entries; their conditions need not be identical. Equal values may be shown once. A structure can be active in one record and inactive in another. Calls of active or inactive are those of the source. Rule for the calls: active = hit-call score of the fitted dose curve at least 0.9, where 1 is the maximum; inactive = score below 0.9.

Chain of Tumor necrosis factor (Homo sapiens) (P01375 whole entry, looked up): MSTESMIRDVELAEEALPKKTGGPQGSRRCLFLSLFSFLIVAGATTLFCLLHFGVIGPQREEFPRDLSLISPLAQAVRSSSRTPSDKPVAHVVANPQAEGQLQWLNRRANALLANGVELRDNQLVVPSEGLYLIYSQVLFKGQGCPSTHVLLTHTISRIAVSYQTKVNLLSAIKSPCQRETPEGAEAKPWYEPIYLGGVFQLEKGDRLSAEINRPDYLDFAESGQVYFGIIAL

Regarding `Fc1ccc(Oc2ccnc3cc(Cl)cc(Cl)c23)cc1`, the half-maximal activity concentration (AC50) in [1] was 24 µM (active); in test [2], 14.6 µM (active); in test [3] it was 29.5 µM (active); in [4] it was 8.77 µM (active); in test [5], 18.7 µM (active); in test [6], 32.3 µM (active). Also, the half-maximal activity concentration (AC50) in [7] is 20 µM (active); in test [8], 23.2 µM (active); with CD38, CD38 (gene 952) it was 25.1 µM (active).
For `CCOP(=S)(OCC)SCn1c(=O)oc2cc(Cl)ccc21`, the AC50 in test [1] was 31.6 µM (active); in test [3] it was 25.8 µM (active); in test [4], 13.5 µM (active); in [5], 11.1 µM (active); in test [7], 12 µM (active); in test [8] it was 13.9 µM (active). Moreover, in the test with CD38, CD38 (gene 952), the concentration at half-maximal activity (AC50) was 30.4 µM (active). The outcome was “inactive” in [2]; “inactive” in [6]; “inactive” with CD40, CD40 (gene 958).
With `CCOc1cc(Oc2ccc(C(F)(F)F)cc2Cl)ccc1[N+](=O)[O-]`, the AC50 in test [1] was 9.65 µM (active); in [5] it was 5.45 µM (active); in the test with CD38, CD38 (gene 952), 8.23 µM (active). Moreover, the outcome in test [2], in test [3], in [4], in test [6], in test [7] and in test [8] was inactive. Moreover, the outcome with CD40, CD40 (gene 958) was inactive.
For the compound `O=C(O)COc1nc(Cl)c(Cl)cc1Cl`, the result in test [1], in [2], in test [3], in [4], in [5] and in [6] was inactive. Besides, the outcome in [8] was “inactive”; in the test with CD38, CD38 (gene 952), “inactive”; in the test with CD40, CD40 (gene 958) it was “inactive”. Moreover, in test [7], the AC50 was 27.8 µM (active).
Turning to `CCCCOC(=O)c1ccccc1C(=O)OCCCC`, the half-maximal activity concentration (AC50) in test [1] is 9.66 µM (active); with CD40, CD40 (gene 958), 15.4 µM (active). The result in [1], in [2], in test [3], in test [4], in test [5] and in test [6] was inactive. The outcome is “inactive” in test [7]; “inactive” in [8]; “inactive” with CD38, CD38 (gene 952); “inactive” with CD40, CD40 (gene 958).
For `Oc1ccccc1-c1ccccc1`, the result in test [1], in test [2], in [3], in test [5], in [6] and in [8] was inactive. The outcome was “inactive” with CD38, CD38 (gene 952) and “inactive” in the test with CD40, CD40 (gene 958). Also, the figures for the half-maximal activity concentration (AC50) in test [4] and in [7] were 4.65 µM (active) and 14.8 µM (active), respectively.
Turning to `CCCCNC(=O)n1c(NC(=O)OC)nc2ccccc21`, the concentration at half-maximal activity (AC50) in [1] was 7.48 µM (active); in [8], 22.6 µM (active). The result in test [2], in test [3], in [4], in test [5], in test [6] and in test [7] was inactive. For the same compound, the outcome was “inactive” in the test with CD38, CD38 (gene 952) and “inactive” with CD40, CD40 (gene 958).
`CC(C)C1(C)N=C(c2nc3ccccc3cc2C(=O)O)NC1=O` (stereo unspecified): the outcome in test [1], in [2], in [3], in [4], in test [6] and in test [7] was inactive. The outcome in test [8] was “inactive”; in the test with CD38, CD38 (gene 952), “inactive”. The AC50 is 2.62 µM (active) in test [5] and 1.33 µM (active) with CD40, CD40 (gene 958).
Take `CCCN(CCC)c1c([N+](=O)[O-])cc(S(N)(=O)=O)cc1[N+](=O)[O-]`: the AC50 in [1] was 31.8 µM (active) [middle of 4 runs]; in test [2], 33.5 µM (active) [middle of 4 runs]; in test [3] it was 37.8 µM (active) and 35.1 µM (active) and 33 µM (active); in [4] it was 34.7 µM (active); in test [5], 32.3 µM (active) [middle of 4 runs]; in test [6], 34.3 µM (active) and 38.1 µM (active) and 32.8 µM (active). The AC50 in [7] is 33.6 µM (active) and 32.2 µM (active); in [8], 34.6 µM (active) [middle of 4 runs]; with CD38, CD38 (gene 952), 38.7 µM (active) [middle of 4 runs]; in the test with CD40, CD40 (gene 958), 35.8 µM (active) [middle of 4 runs]. In addition, the result in test [3], in test [4], in test [6] and in test [7] was inactive.
With `N#CC(CCc1ccc(Cl)cc1)(Cn1cncn1)c1ccccc1` (stereo unspecified), the outcome in test [1], in test [2], in test [3], in test [5], in test [6] and in test [7] was inactive. The outcome in [8] was “inactive”; with CD38, CD38 (gene 952) it was “inactive”; with CD40, CD40 (gene 958), “inactive”. The concentration at half-maximal activity (AC50) in test [4] is 3.75 µM (active).
Regarding `COc1nc(C)nc(NC(=O)NS(=O)(=O)c2ccccc2CCC(F)(F)F)n1`, the result in test [1], in test [2], in [3], in test [4], in test [5] and in test [6] was inactive. Also, the outcome was “inactive” in [7]; “inactive” in test [8]; “inactive” with CD38, CD38 (gene 952); “inactive” with CD40, CD40 (gene 958).
As for `O=C(O)c1nc(Cl)ccc1Cl`, the outcome in test [1], in [2], in [3], in test [4], in test [5] and in test [6] was inactive. Further, the outcome in test [7] was “inactive”; in test [8], “inactive”; with CD38, CD38 (gene 952), “inactive”; in the test with CD40, CD40 (gene 958) it was “inactive”.
`CCCCNC(=O)OCC#CI`: the AC50 in [1] is 26.7 µM (active); in test [2] it was 23.2 µM (active) and 13 µM (active); in [3] it was 30.9 µM (active) and 16.6 µM (active); in [4], 36 µM (active); in test [5] it was 20 µM (active) and 17.1 µM (active); in test [6], 15.6 µM (active) and 13.7 µM (active). The AC50 in test [7] is 13.2 µM (active) and 12.3 µM (active); in test [8], 24.9 µM (active) and 27.1 µM (active); with CD38, CD38 (gene 952), 21.4 µM (active) and 17.4 µM (active); with CD40, CD40 (gene 958) it was 18.7 µM (active) and 22.5 µM (active). The outcome in [4] was inactive.
